Where “and” joins values, the source holds several entries; their conditions need not be identical. Identical values can stand only once. Results filed as inconclusive are left out. A structure can be active in one record and inactive in another. Calls of active or inactive are those of the source. Rule for the calls, unless noted: active = hit-call score of the fitted dose curve at least 0.9, where 1 is the maximum; inconclusive = response in the unintended direction; inactive = score below 0.9.
Key:
[1] = molecular target: human Norepinephrine Transporter (NET), SLC6A2 (gene 6530) (UniProt P23975); assay: NVS_TR_hNET: NovaScreen (NVS) Transporter Assay for human Norepinephrine Transporter (NET) (AID 2283377);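 note: cell-free membrane protein extracted from CHO cells expressing human NET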;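 for AC50: displacement of radioligand from human NET seen as loss of scintillation signal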
Outline: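 Single-concentration duplicate screen at 25 uM, then concentration-response for actives; displacement of specific radioligand from human NET in CHO membrane extracts, filter-based scintillation detection at 1 h relative to DMSO.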

[2] = molecular target: mouse Estrogen Receptor alpha (Era), Esr1 (gene 13982) (UniProt P19785); assay: NVS_NR_mERa: NovaScreen (NVS) Nuclear Receptor Binding Assay for mouse Estrogen Receptor alpha (Era) (AID 2283378);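 note: hit means loss of bound radioligand signal relative to DMSO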
Outline: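 Cell-free radioligand competitive displacement binding, read by filter-based scintillation counting 18 h after dosing. Primary screen run in duplicate at 25 uM, actives retested in concentration series; loss of signal versus DMSO.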

[3] = molecular target: Estrogen receptor beta (Homo sapiens) (UniProt Q92731); assay: OT_ER_ERbERb_1440: Odyssey Thera (OT) 24-hour HEK293T Protein-Complementation Assay for Estrogen Receptor-beta/-beta Homodimer (AID 2283380);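 note: fluorescence gain from ER beta LBD homodimer complementation read by laser scanning cytometry; scored as signal increase over DMSO baseline for both agonists and antagonists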
Outline: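 Fluorescence increase, nuclear for agonists or whole-cell for antagonists, relative to DMSO vehicle, quantified by laser scanning cytometer after fixation and Draq5 staining. Readout from 24 h treatment of HEK293T cells carrying complementation-paired ER beta LBD (aa 310-547).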

[4] = molecular target: Estrogen receptor (Homo sapiens) (UniProt P03372); assay: OT_ERa_GFPERaERE_0480: Odyssey Thera (OT) 8-hour HeLa Transcription Induction Assay for Estrogen Receptor (AID 2283381; active = hit-call score of the fitted dose curve at least 0.9, where 1 is the maximum; inactive = score below 0.9)
Outline: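 Fluorescence microscopy with high-content image analysis measures ERE-driven GFP induction in HeLa cells at 8 h post-dose. Increases fitted against DMSO baseline.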

[5] = molecular target: Estrogen receptor (Homo sapiens) (UniProt P03372); assay: OT_ERa_GFPERaERE_0120: Odyssey Thera (OT) 2-hour HeLa Transcription Induction Assay for Estrogen Receptor (AID 2283382)
Outline: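 Fluorescence-microscopy images of the GFP-ERα/ERE reporter, scored by high-content image algorithms, give the readout. HeLa exposure lasted 2 h, and only signal increase over DMSO was fitted.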

[6] = molecular target: Retinoic acid receptor RXR-alpha (Homo sapiens) (UniProt P19793); assay: OT_NURR1_NURR1RXRa_0480: Odyssey Thera (OT) 8-hour HEK293T Protein Complementation Assay for Nurr1/retinoid X receptor (RXR) (AID 2283385)
Outline: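 Interaction of Nurr1 with RXRα read as reconstituted reporter fluorescence in a HEK293T fragment-complementation system, 8 h post-treatment; increase over DMSO baseline analysed.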

[7] = molecular target: Agonist Androgen Response Element (ARE), AR (gene 367) (UniProt P10275); assay: OT_AR_ARELUC_AG_1440: Odyssey Thera (OT) 24-hour CHO-K1 Luciferase Assay for Agonist Androgen Response Element (ARE) (AID 2283379)
Outline: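 Readout: luciferase bioluminescence from CHO-K1 ARE-luc cells, measured 24 h post-dosing; agonism = increased mean luminescence vs DMSO controls, fitted in positive direction.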

[8] = molecular target: Bile acid receptor (Homo sapiens) (UniProt Q96RI1); assay: OT_FXR_FXRSRC1_0480: Odyssey Thera (OT) 8-hour HEK293T Protein-Complementation Assay for Farnesoid X receptor/SRC-1 Co-activator (AID 2283383)
Outline: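 Binding of FXR to coactivator SRC-1 was read as fluorescence from a reconstituted split reporter in HEK293T cells, 8 h after chemical addition. Only increases in signal versus DMSO were fit.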

[9] = molecular target: Bile acid receptor (Homo sapiens) (UniProt Q96RI1); assay: OT_FXR_FXRSRC1_1440: Odyssey Thera (OT) 24-hour HEK293T Protein-Complementation Assay for Farnesoid X receptor/SRC-1 Co-activator (AID 2283384)
Outline: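 Protein-fragment complementation: FXR and SRC-1 fused to reporter fragments that reassemble on interaction, read by fluorescence intensity. Human HEK293T cells measured 24 h post-dose; positive-direction fit versus DMSO.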

[10] = molecular target: Retinoic acid receptor RXR-alpha (Homo sapiens) (UniProt P19793); assay: OT_NURR1_NURR1RXRa_1440: Odyssey Thera (OT) 24-hour HEK293T Protein Complementation Assay for Nurr1/retinoid X receptor (RXR) (AID 2283386)
Outline: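 Gain in fluorescence, fitted relative to DMSO, reflects Nurr1–RXRα association in HEK293T cells after 24 h dosing. Bait and prey are each linked to a reporter-protein fragment that reassembles on interaction.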

Measured: AC50

mouse Estrogen Receptor alpha (Era), Esr1 (gene 13982), sequence (P19785 whole entry, looked up): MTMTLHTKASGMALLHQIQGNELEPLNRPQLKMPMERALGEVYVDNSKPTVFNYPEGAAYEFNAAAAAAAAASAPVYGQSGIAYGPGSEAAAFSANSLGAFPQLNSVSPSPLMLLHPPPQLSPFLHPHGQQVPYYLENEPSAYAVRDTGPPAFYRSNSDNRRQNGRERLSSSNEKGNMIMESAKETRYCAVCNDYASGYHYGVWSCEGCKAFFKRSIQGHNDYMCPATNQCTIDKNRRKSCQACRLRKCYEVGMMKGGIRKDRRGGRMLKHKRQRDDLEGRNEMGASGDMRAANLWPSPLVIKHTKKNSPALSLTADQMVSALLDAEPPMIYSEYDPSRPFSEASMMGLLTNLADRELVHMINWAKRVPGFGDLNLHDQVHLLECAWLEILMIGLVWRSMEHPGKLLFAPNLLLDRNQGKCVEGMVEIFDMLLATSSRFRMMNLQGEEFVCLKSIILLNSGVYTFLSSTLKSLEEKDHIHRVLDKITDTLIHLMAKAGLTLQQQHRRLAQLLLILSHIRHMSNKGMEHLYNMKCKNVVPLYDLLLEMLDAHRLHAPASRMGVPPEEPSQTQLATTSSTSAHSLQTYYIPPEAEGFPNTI
Estrogen receptor beta (Homo sapiens), sequence (Q92731 whole entry, looked up, the tested form may be a part): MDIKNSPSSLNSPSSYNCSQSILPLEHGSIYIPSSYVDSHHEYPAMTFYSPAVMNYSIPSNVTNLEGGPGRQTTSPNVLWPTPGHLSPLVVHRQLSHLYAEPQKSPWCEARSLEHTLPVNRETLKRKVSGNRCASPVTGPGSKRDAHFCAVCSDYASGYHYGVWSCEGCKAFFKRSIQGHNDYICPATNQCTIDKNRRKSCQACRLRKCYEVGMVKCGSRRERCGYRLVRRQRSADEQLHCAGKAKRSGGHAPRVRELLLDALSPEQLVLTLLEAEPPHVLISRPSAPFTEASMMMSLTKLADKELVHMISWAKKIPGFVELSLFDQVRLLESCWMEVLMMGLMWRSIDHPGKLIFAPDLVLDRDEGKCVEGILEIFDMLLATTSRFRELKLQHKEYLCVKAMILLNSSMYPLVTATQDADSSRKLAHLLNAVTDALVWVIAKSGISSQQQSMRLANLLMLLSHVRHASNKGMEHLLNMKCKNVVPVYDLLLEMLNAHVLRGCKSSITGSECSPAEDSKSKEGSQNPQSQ
Bile acid receptor (Homo sapiens), sequence (Q96RI1 whole entry, looked up, the tested form may be a part): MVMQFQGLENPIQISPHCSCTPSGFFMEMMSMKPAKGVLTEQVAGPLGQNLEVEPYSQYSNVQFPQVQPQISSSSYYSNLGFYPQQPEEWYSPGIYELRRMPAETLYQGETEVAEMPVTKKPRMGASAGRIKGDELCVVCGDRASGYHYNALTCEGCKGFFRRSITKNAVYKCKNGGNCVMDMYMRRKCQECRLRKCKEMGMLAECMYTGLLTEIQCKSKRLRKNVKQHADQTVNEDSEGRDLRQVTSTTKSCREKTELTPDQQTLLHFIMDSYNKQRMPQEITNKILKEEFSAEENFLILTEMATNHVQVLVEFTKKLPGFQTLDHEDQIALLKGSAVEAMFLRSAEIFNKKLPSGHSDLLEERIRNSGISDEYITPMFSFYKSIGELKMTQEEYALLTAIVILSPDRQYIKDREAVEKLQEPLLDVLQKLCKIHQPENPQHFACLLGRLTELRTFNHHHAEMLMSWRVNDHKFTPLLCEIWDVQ
human Norepinephrine Transporter (NET), SLC6A2 (gene 6530), sequence (P23975 whole entry, looked up): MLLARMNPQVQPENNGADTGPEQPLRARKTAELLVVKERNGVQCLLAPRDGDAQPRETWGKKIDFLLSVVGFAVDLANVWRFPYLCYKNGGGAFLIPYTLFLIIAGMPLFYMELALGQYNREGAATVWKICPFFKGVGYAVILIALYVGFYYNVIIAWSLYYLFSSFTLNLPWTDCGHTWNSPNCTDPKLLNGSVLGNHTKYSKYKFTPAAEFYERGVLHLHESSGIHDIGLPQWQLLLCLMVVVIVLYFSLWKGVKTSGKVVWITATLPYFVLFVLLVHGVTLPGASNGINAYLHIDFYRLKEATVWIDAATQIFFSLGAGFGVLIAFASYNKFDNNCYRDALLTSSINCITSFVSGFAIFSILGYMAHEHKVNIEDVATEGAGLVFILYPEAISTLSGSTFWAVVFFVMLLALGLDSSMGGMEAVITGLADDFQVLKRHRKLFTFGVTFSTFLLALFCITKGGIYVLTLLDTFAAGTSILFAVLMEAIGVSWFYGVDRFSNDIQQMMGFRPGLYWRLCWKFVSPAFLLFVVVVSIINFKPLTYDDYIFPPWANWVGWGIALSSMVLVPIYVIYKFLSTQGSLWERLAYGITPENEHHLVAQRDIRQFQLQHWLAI
Agonist Androgen Response Element (ARE), AR (gene 367), sequence (P10275 whole entry, looked up): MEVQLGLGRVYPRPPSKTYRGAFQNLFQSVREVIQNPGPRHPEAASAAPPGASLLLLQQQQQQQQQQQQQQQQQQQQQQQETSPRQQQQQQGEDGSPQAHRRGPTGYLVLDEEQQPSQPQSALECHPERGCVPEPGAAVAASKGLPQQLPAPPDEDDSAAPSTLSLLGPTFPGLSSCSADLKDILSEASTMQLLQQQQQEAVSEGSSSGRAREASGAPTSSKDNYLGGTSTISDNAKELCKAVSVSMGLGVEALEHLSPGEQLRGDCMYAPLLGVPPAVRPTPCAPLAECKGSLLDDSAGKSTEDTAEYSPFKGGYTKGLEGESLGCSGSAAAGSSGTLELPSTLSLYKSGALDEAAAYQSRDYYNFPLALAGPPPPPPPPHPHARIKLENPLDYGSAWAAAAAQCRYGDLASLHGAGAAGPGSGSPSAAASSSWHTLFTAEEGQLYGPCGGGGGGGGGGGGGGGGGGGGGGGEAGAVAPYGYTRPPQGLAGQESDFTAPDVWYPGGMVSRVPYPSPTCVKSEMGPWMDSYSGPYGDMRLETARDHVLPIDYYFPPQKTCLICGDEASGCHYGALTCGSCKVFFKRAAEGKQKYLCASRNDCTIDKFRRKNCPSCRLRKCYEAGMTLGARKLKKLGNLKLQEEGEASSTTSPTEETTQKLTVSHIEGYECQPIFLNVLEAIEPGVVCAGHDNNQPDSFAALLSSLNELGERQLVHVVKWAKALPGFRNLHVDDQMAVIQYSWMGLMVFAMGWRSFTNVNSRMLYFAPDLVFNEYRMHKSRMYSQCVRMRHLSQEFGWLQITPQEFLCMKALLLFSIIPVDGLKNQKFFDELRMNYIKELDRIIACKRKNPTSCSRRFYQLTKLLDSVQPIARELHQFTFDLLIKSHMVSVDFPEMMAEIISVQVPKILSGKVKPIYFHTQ
Estrogen receptor (Homo sapiens), sequence (P03372 whole entry, looked up): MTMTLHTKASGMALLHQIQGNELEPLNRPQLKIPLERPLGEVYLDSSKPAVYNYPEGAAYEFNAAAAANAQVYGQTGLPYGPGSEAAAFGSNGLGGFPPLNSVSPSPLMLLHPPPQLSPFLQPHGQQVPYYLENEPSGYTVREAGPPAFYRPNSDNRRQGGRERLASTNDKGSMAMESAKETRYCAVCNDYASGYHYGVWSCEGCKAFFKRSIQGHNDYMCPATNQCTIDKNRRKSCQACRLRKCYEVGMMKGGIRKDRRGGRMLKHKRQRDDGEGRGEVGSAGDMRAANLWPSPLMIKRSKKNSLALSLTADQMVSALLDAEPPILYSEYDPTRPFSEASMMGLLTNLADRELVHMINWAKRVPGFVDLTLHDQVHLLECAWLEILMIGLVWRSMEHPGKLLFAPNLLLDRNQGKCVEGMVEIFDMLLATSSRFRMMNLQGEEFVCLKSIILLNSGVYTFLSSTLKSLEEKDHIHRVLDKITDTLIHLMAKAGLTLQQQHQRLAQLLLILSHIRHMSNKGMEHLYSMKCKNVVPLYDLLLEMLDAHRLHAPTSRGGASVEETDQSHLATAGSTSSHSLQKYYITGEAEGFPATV
Retinoic acid receptor RXR-alpha (Homo sapiens), sequence (P19793 whole entry, looked up, the tested form may be a part): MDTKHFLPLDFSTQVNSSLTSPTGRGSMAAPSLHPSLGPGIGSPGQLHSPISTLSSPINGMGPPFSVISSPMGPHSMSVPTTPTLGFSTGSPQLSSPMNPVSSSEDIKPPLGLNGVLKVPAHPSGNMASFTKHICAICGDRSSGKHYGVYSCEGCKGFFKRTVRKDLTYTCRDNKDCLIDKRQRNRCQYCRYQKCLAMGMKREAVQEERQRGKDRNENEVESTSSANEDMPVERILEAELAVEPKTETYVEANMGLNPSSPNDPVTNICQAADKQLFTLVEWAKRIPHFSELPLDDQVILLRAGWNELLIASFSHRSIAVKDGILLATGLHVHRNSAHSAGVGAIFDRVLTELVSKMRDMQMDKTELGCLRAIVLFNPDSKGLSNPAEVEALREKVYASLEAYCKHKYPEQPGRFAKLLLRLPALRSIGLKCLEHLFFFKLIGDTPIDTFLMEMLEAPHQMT

Clc1ccccc1C(c1ccccc1)(c1ccccc1)n1ccnc1
inactive: [1] | [2] | [3] | [5] | [6]
active: [4] 79 µM

O=C(Nc1ccc(Cl)cc1)Nc1ccc(Cl)c(Cl)c1
inactive: [1] | [2] | [3] | [4] | [5] | [8] | [9] | [10]
active: [7] 0.336 µM | [6] 12.5 µM

CC/C(=C(/CC)c1ccc(O)cc1)c1ccc(O)cc1
inactive: [1] | [8] | [9] | [6] | [10]

CCCCCc1ccc(N)cc1
inactive: [2] | [3] | [4] | [5] | [6] | [10]
active: [2] 45.9 nM

O=C1c2ccccc2C(=O)N1CCc1noc(-c2ccc(CN3CCCCCC3)s2)n1
inactive: [4] | [5]
active: [1] 6.14 µM

CCN(CC)C(=O)c1cc(S(=O)(=O)Cc2ccccc2)c(N2CCC(c3ccccc3)CC2)cc1N(CC)CCN(C)C
active: [1] 10.4 µM | [2] 2540 nM | [5] 19 µM | [8] 4.46 µM | [9] 4.38 µM | [6] 4.48 µM | [10] 4.48 µM
inactive: [3] | [4]

CC(C)(C)c1cc(/C=C2\SC(N)=NC2=O)cc(C(C)(C)C)c1O
inactive: [2] | [3] | [4] | [5] | [6] | [10]
active: [9] 50 µM

c1ccc(C[n+]2cccc3ccccc32)cc1
inactive: [3] | [4] | [5] | [8] | [9]
active: [1] 15.4 µM

Cc1cc(F)ccc1-c1cc(N2CC[C@@H](O)[C@H]2CO)ncc1N(C)C(=O)C(C)(C)c1cc(C(F)(F)F)cc(C(F)(F)F)c1
active: [1] 5.97 µM | [10] 9.74 µM
inactive: [7] | [3] | [4] | [5]

CCOC(=O)O[C@H](C)OC(=O)c1ccc2c(c1)cc(C(=O)NC1CCN(C(C)C)CC1)n2Cc1cc(-c2ccc(Cl)s2)on1
active: [1] 1.95 µM | [4] 19.6 µM | [5] 23.8 µM | [9] 74.9 µM
inactive: [3]

CN(C)C(=O)C1(N2CCCCC2)CCN(CC[C@@]2(c3ccc(Cl)c(Cl)c3)CN(C(=O)c3ccccc3)CCO2)CC1
active: [1] 2.33 µM | [2] 203 nM | [4] 16.8 µM | [5] 14.8 µM
inactive: [7]

NCc1cccc(C2CCN(C(=O)c3ccc(C#Cc4ccccc4F)o3)CC2)c1
active: [1] 4.42 µM | [5] 12 µM
inactive: [7] | [4] | [9]

CCCC(=O)OCCC(C)C
inactive: [7] | [4] | [8] | [9] | [6] | [10]

CN(C[C@@H](CC[N+]12CCC(C3CCCCC3)(CC1)CC2)c1ccc(Cl)c(Cl)c1)C(=O)c1cc(C(F)(F)F)cc(C(F)(F)F)c1
active: [1] 1.38 µM | [4] 12.4 µM | [8] 85.4 µM | [9] 78.1 µM
inactive: [2] | [7] | [3] | [5]

O=C(OCCCCCCOC(=O)c1ccccc1)c1ccccc1
inactive: [1] | [4] | [5] | [9] | [6]
active: [8] 50 µM

CCN(Cc1cccnc1)C(=O)c1cccc(Cl)c1[C@]1(C)C(=O)N(Cc2ccc(OC)cc2OC)c2ccc(Cl)cc21
inactive: [7] | [3] | [4] | [5] | [6] | [10]
active: [8] 0.278 µM | [9] 0.59 µM

CCCCCCCCCCCC[N+](C)(C)C
active: [1] 7.96 µM
inactive: [3]

O=c1c(-c2ccc(O)cc2)coc2cc(O)cc(O)c12
active: [8] 12.5 µM and 11.5 µM and 13.4 µM | [9] 18.9 µM and 20.5 µM and 18.6 µM | [6] 29 µM [middle of 4 runs]
inactive: [7] | [8] | [9] | [6] | [10]

O=C(O)Cn1c(=O)n(Cc2ccc(Br)cc2F)c(=O)c2ccc(Cl)cc21
inactive: [7] | [3] | [4] | [5] | [8] | [9] | [6] | [10]

CC(C)(c1cc(Br)c(O)c(Br)c1)c1cc(Br)c(O)c(Br)c1
active: [8] 70 µM | [6] 20.6 µM and 72.4 µM | [10] 47.8 µM
inactive: [2] | [3] | [10]

CN1C(=O)N(c2ccccc2Br)Cc2cnc(Nc3ccc4c(c3)OCC(CO)O4)nc21 (configuration not stated)
inactive: [3] | [5] | [10]
active: [1] 4.72 µM | [4] 55.4 µM | [8] 0.34 µM | [9] 0.54 µM | [6] 0.714 µM

COc1cc(C(=O)NC2CCN(C)CC2)ccc1Nc1ncc2c(n1)N(C1CCCC1)CC(F)(F)C(=O)N2C
inactive: [4] | [5]
active: [1] 23.2 µM | [2] 1490 nM | [3] 1.94 µM | [8] 11 µM | [9] 11 µM | [6] 10.9 µM | [10] 11 µM

CCCCCCCCN(C)CCCCCCCC
inactive: [2] | [7] | [4] | [5] | [6] | [10]

Cc1ccc(C(C)C)cc1
inactive: [7] | [4] | [5] | [8] | [6] | [10]

Cc1occc1C(=O)Nc1ccc(C(=O)N2CCC(F)(F)/C(=C\C(=O)N3CCC(N4CCCCC4)CC3)c3ccccc32)cc1
inactive: [7] | [3] | [4] | [5]
active: [6] 28.6 µM | [10] 28.3 µM

OCCO
inactive: [7] | [4] | [5] | [9] | [10]

Cc1cn([C@H]2C[C@H](N=[N+]=[N-])[C@@H](CO)O2)c(=O)[nH]c1=O
inactive: [1] | [4] | [5] | [8] | [6] | [10]

COCC(C)OCC(C)OCC(C)O (configuration not stated)
inactive: [7] | [3] | [4] | [5] | [6] | [10]

CCCOC(=O)c1cc(O)c(O)c(O)c1
active: [3] 12.7 µM
inactive: [2] | [4] | [5] | [8] | [9] | [6] | [10]

CCCCCCCCCCCO
inactive: [2] | [3] | [4] | [5] | [8] | [9] | [6] | [10]

COc1ccc2cc(S(=O)(=O)N[C@H](CC(=O)N[C@H](Cc3ccc(CN4[C@H](C)CCC[C@@H]4C)cc3)C(=O)N(C)C(C)C)c3ccc4c(c3)OCO4)ccc2c1
inactive: [2]
active: [4] 15.8 µM | [5] 28.6 µM | [8] 11.1 µM | [6] 11.1 µM

C[C@]12CC[C@@H]3c4ccc(O)cc4CC[C@H]3[C@@H]1CCC2=O
active: [2] 7.03 nM [middle of 4 runs] | [9] 22.6 µM and 35.9 µM and 30 µM | [10] 32.1 µM
inactive: [2] | [8] | [9] | [6] | [10]

CC(=O)N1CCN(c2ccc(OC[C@H]3CO[C@](Cn4ccnc4)(c4ccc(Cl)cc4Cl)O3)cc2)CC1
active: [1] 9.91 µM | [4] 81.2 µM | [5] 94 µM
inactive: [2] | [3]

From PubChem BioAssay (EPA / NIEHS)
